For experiment [1], the system named is Wnt5a (protein binding on small-molecule microarray). As to the kind of experiment: Wnt5a binders on small-molecule microarray, primary screen, biophysical, 635/667 nm fluorescence (AID 1142).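 Also: fluorescence read at 667 nm with signal to noise per printed feature.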 Conditions: 635 nm fluorescence, higher = more signal.
Experiment [2] is described as follows: cell viability in Huh7 cells, primary screen, cytotoxicity control for HCV replication inhibitor project, CellTiter-Glo luminescence, basal, 48 h (AID 1143).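 Also: Huh7 hepatoma cells carrying a hepatitis C replication reporter with no stimulus; test concentration not given here.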 Conditions: Huh7 HCV replicon, higher = more signal, called active from +8 up or from −8 down.
Experiment [3] in a line: P. aeruginosa biofilm formation inhibitors, primary screen, PAO1 strain, BacTiter-Glo luminescence, LB-PBS (AID 1144). Conditions: 12 h, higher = more signal.
Experiment [4] is described as follows: CREB reporter modulators without forskolin, primary screen, cell-based, PC12, CRE-LacZ reporter, unstimulated (AID 1145). Conditions: no forskolin, luminescence, 4.5 h, higher = more signal, called active from +8 up or from −8 down.
A short description of experiment [5]: CREB reporter modulators under forskolin, primary screen, cell-based, PC12, CRE-LacZ reporter, forskolin-stimulated (AID 1146).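 Also: PC12 cells with 6xCRE LacZ reporter stimulated by forskolin 10 µM; beta-galactosidase reporter signal reflecting CREB driven transcription.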 Conditions: luminescence, 4.5 h, higher = more signal, called active from +8 up or from −8 down.
The target in experiment [6] is Streptavidin (Streptomyces avidinii) (UniProt P22629). As to the kind of experiment: streptavidin binders on small-molecule microarray, primary screen, artefact control for SMM compound annotation, biophysical, 635/667 nm fluorescence (AID 1147).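 Also: signal reflects streptavidin binding to arrayed compounds as a control protein.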 The note with it: streptavidin binding, higher = more signal.
Experiment [7] can be described thus: small-molecule binders of probe aInhba, primary screen, biochemical, small-molecule microarray, 635/667 nm fluorescence (AID 1148).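 Also: score merges 667nm spot fluorescence with signal-to-noise for antibody binding to printed compounds.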 The note with it: higher = more signal.
Experiment [8] concerns the target Torsin-1A (Homo sapiens) (UniProt O14656). The experiment can be described thus: torsin A binders from cell lysate, primary screen, small-molecule microarray, wild-type, 635/667 nm (AID 1149). Conditions: COS7 hTOR1A-WT lysate, 635 nm fluorescence, higher = more signal.
Experiment [9] has the same target. The experiment can be described thus: small-molecule binders of mutant TOR1A in lysate, primary screen, cell lysate, small-molecule microarray, COS7 lysate, 635/667 nm fluorescence (AID 1150).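 Also: score pools 667 nm emission and signal to noise measuring lysate protein binding.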 The note with it: COS7 hTOR1A mutant lysate, 635 nm fluorescence, higher = more signal.
Experiment [10] relates to Sonic hedgehog protein (Shh). The experiment can be described thus: small-molecule binders of Shh protein, primary screen, biochemical, small-molecule microarray, 635/667 nm fluorescence (AID 1151).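 Also: Shh protein binding to compounds spotted on small-molecule microarray slides; score combines spot fluorescence intensity with signal-to-noise across triplicate slides.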 Conditions: small-molecule microarray binding, 635 nm fluorescence; higher = more signal.
Experiment [11] is described as follows: E. coli DRC41 culture turbidity changes, primary screen, E. coli filamentation inducer project, strain DRC41, OD650, 48 h (AID 1152).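 Also: E. coli MC1000 strain DRC41 lacking acrAB efflux pump and sulA.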 Conditions: E. coli DRC41 (acrAB sulA), higher = more signal, called active from +8 up or from −8 down.
The nature of experiment [12]: small-molecule binders of probe aLefty1, primary screen, biochemical, small-molecule microarray, 635/667 nm fluorescence (AID 1153).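 Also: score merges spot fluorescence with signal-to-noise ratio from the scanned slide images.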 Conditions: higher = more signal.
The nature of experiment [13]: PSAC antagonists in infected red cells, primary screen, cell-based, P. falciparum Indochina, OD700, 1 h (AID 1154). The note with it: P. falciparum Indochina infected RBC osmotic lysis, higher = more signal, called active from +8 up or from −8 down.
Experiment [14] can be described thus: PSAC antagonists in infected red cells, primary screen, cell-based, P. falciparum Indochina, OD700, 2 h (AID 1155).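 Also: lysis reports solute entry through the parasite surface anion channel PSAC; channel blockers reduce lysis of infected cells.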 Conditions: P. falciparum Indochina infected erythrocytes, osmotic lysis OD700; higher = more signal, called active from +8 up or from −8 down.
Experiment [15] can be described thus: osmotic lysis modulators in infected erythrocytes, primary screen, PSAC antagonist project, cell-based, P. falciparum Indochina, OD700, 3 h (AID 1156). The note with it: higher = more signal, called active from +8 up or from −8 down.
Experiment [16] in a line: PSAC antagonists in infected red cells, primary screen, cell-based, P. falciparum Indochina, OD700, 18 h (AID 1157). The note with it: P. falciparum Indochina infected erythrocytes, osmotic lysis OD700, 18 h; higher = more signal, called active from +8 up or from −8 down.
The nature of experiment [17]: modulators of S6 phosphorylation in cells, primary screen, cell-based, A549, cytoblot, luminescence, serum-stimulated (AID 1158).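 Also: serum-stimulated A549 lung adenocarcinoma cells; signal is phosphorylated S6 detected by cytoblot immunostaining with HRP secondary.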 The note with it: A549 phospho-S6 cytoblot, 5 h, higher = more signal.
Experiment [18] concerns the target NADPH oxidase 2 (Homo sapiens) (UniProt P04839). The experiment can be described thus: NOX2-dependent H2O2 signal modulators, primary screen, NOX inhibitor project, cell-based, HEK293-NOX2, PMA-stimulated, Amplex Red fluorescence (AID 1159). Also: test concentration not given here. The note with it: 45 min, higher = more signal, called active from +8 up or from −8 down.
Experiment [19] addresses NADPH oxidase 4 (Homo sapiens) (UniProt Q9NPH5). The experiment can be described thus: NOX4-dependent H2O2 signal modulators, primary screen, NOX inhibitor project, cell-based, HEK293-NOX4, tetracycline-induced, Amplex Red fluorescence (AID 1160). The note with it: 45 min, higher = more signal, called active from +8 up or from −8 down.
The target in experiment [20] is NADPH oxidase 5 (Homo sapiens) (UniProt Q96PH1). The experiment can be described thus: NOX5-dependent H2O2 signal modulators, primary screen, NOX inhibitor project, cell-based, HEK293-NOX5, Amplex Red fluorescence (AID 1161). Conditions: HEK293-NOX5, ionomycin, 45 min, higher = more signal.

Our source for the composite z-score and z-score values is PubChem BioAssay.

Active and inactive are the calls of the source. Unless noted, no rule for the calls is given here.

Chain of Streptavidin (Streptomyces avidinii) (P22629 whole entry, looked up): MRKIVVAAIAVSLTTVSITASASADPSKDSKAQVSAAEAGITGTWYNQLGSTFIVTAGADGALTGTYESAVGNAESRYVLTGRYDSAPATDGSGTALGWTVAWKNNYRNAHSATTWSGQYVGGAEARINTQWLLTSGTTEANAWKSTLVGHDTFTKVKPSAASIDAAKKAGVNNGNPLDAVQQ
Chain of NADPH oxidase 2 (Homo sapiens) (P04839 whole entry, looked up): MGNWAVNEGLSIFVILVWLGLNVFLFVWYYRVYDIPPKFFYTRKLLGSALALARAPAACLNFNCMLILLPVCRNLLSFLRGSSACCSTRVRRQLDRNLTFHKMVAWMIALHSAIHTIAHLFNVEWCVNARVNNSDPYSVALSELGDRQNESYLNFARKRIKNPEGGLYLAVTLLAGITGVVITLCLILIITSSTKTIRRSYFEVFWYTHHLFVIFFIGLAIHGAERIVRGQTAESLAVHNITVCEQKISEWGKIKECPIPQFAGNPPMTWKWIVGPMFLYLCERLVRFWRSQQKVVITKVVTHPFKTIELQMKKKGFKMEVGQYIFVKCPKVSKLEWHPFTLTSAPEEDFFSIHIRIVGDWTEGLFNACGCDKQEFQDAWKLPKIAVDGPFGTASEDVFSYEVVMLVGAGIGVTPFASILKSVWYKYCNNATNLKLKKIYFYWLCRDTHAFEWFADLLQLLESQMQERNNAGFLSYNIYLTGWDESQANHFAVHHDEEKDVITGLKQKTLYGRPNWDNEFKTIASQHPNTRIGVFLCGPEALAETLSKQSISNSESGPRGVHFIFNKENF
Chain of NADPH oxidase 4 (Homo sapiens) (Q9NPH5 whole entry, looked up): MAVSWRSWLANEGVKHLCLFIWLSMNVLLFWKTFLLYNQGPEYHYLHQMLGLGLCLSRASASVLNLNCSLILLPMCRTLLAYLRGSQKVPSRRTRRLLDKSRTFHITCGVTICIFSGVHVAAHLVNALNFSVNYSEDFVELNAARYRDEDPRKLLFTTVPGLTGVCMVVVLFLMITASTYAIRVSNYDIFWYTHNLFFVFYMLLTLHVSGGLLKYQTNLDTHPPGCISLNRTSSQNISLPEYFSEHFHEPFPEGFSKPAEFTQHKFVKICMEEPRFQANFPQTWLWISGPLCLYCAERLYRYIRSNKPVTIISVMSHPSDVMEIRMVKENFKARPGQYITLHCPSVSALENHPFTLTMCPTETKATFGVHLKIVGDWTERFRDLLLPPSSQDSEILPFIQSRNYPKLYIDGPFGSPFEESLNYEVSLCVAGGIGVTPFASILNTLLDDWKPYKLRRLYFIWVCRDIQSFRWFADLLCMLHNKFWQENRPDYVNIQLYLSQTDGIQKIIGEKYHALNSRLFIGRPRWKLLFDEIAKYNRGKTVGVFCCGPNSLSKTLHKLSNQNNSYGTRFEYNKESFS
Chain of NADPH oxidase 5 (Homo sapiens) (Q96PH1 whole entry, looked up): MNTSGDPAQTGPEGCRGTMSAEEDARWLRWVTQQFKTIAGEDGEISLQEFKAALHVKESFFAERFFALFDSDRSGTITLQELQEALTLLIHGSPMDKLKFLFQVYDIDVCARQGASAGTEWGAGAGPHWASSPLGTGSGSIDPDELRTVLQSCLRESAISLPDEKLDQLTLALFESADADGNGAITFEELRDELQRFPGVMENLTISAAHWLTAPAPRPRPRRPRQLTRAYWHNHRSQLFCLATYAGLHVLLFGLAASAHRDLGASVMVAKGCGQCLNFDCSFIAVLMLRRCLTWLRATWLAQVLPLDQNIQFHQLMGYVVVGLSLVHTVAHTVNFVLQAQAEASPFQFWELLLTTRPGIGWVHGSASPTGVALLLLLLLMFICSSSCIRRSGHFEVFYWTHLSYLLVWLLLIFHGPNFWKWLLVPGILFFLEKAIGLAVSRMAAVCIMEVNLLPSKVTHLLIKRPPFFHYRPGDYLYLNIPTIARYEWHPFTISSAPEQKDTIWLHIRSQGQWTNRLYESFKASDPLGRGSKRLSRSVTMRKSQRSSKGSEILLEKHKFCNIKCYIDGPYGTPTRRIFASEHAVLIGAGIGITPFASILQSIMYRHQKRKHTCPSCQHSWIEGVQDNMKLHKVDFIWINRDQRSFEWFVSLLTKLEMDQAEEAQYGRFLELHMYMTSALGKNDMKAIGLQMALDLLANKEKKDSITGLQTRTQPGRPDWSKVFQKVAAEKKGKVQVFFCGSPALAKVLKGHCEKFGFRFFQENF
Chain of Torsin-1A (Homo sapiens) (O14656 whole entry, looked up): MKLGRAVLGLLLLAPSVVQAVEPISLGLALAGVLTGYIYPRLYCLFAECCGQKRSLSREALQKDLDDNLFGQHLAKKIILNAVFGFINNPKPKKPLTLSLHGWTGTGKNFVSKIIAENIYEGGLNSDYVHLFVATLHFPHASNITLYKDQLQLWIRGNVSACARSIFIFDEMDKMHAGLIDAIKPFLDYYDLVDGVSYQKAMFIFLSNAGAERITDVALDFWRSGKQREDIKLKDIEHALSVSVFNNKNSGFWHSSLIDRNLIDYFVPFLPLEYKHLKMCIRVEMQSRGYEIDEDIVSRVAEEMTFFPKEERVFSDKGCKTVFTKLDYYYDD

Turning to `O=C1C[C@@H](O)[C@@H](O)[C@@H]2[C@@H]3C(=O)N(c4cccc(Oc5ccccc5)c4)C(=O)[C@@H]3CC[C@@H]12`, the composite z-score in [1] was 0.111; in experiment [6], 0.251; in [7], 0.0227; with Torsin-1A (Homo sapiens) [8], 0.446; with Torsin-1A (Homo sapiens) [9], 0.463; in experiment [10] it was 0.521. This compound also yielded a composite z-score in experiment [12] of -0.0652. For the same compound, the z-score in [2] is -0.146 (inactive); in experiment [3] it was 1.27 (inactive); in [4], 1.24 (inactive); in [5], 0.061 (inactive); in experiment [11], -0.268 (inactive); in experiment [13] it was 0.956 (inactive). In addition, the z-score in [14] was -0.329 (inactive); in experiment [15], 0.406 (inactive); in [16], 0.0818 (inactive); in experiment [17], -0.363; in experiment [18] it was -0.837 (inactive); in experiment [19], -0.154 (inactive). Moreover, in experiment [20], the z-score worked out at 0.558.

On to `COCCNC(=O)OCC1CCCC2(CC(OC(=O)NCCc3ccc(F)cc3)CC(CCC(=O)N[C@@H](C)C(=O)OC)O2)O1` (stereo not given in full), for which the composite z-score in [1] was 0.156; in [6] it was 0.753; in experiment [7], -0.128; with Torsin-1A (Homo sapiens) [8], 0.267; with Torsin-1A (Homo sapiens) [9], -0.0343; in experiment [10], 1.09. Also, the composite z-score in [12] was determined as 0.0547. The z-score in experiment [2] is -0.126 (inactive); in [3], 0.252 (inactive); in [4], 0.374 (inactive); in [5] it was -0.448 (inactive); in [11] it was 0.622 (inactive); in experiment [13], -0.577 (inactive). The z-score was -0.61 (inactive) in [14]; 0.958 (inactive) in experiment [15]; 0.565 (inactive) in experiment [16]; 0.672 in [17]; 0.769 (inactive) in [18]; 0.948 (inactive) in experiment [19]. In addition, the z-score in experiment [20] is 0.232.

For `CC(C)[Si]1(C(C)C)O[C@@H](c2ccccc2)c2cc(C3CC3)nc(-c3ccccc3)c21`, the composite z-score in experiment [1] was -0.0654; in [6], 0.0887; in [7], -0.207; with Torsin-1A (Homo sapiens) [8] it was -1; with Torsin-1A (Homo sapiens) [9] it was -0.124; in experiment [10], 0.397. In experiment [12], this compound registered a composite z-score of -0.108. For the same compound, the z-score is 0.414 (inactive) in experiment [2]; -0.134 (inactive) in experiment [3]; -0.258 (inactive) in experiment [4]; -0.541 (inactive) in experiment [5]; -1.02 (inactive) in [11]; 1.27 (inactive) in experiment [13]. In addition, the z-score in [14] is 0.389 (inactive); in experiment [15], -0.0854 (inactive); in [16] it was -0.0349 (inactive); in [17] it was 0.19; in experiment [18] it was -0.305 (inactive); in [19] it was 0.504 (inactive). The same compound yielded a z-score in experiment [20] of 0.0972.

With `C[C@H]1CC[C@@H](C(=O)O)N[C@@H]1c1ccc(C#CCN(C)C)cc1`, the composite z-score in [1] is 0.163; in experiment [6] it was 0.85; in [7], -0.273; in the experiment with Torsin-1A (Homo sapiens) [8], 0.363; with Torsin-1A (Homo sapiens) [9] it was 0.323; in experiment [10] it was 0.427. Besides, the composite z-score in [12] was -0.231. In addition, the z-score in [2] was 0.141 (inactive); in experiment [3], -0.0379 (inactive); in experiment [4] it was 1.83 (inactive); in experiment [5], -1.12 (inactive); in experiment [11], 0.883 (inactive); in [13] it was 0.167 (inactive). Also, the z-score is -0.219 (inactive) in [14]; 0.274 (inactive) in [15]; -0.0947 (inactive) in experiment [16]; 0.112 in experiment [17]; 0.903 (inactive) in experiment [18]; -0.00118 (inactive) in experiment [19]. Besides, the z-score in experiment [20] was 0.0715.

On to `CN1C(=O)C2C=CC(C(O)c3ccc(I)cc3)N(NC(=O)OC(C)(C)C)C2C1=O` (stereo not given), for which the composite z-score is 0.0527 in [1]; 0.323 in [6]; 0.274 in experiment [7]; -0.042 with Torsin-1A (Homo sapiens) [8]; 0.447 in the experiment with Torsin-1A (Homo sapiens) [9]; -0.436 in experiment [10]. The compound also displayed a composite z-score in [12] of 0.317. Besides, the z-score was 0.6 (inactive) in [2]; 0.155 (inactive) in [3]; -0.515 (inactive) in experiment [4]; 0.699 (inactive) in experiment [5]; -1.55 (inactive) in [11]; 0.365 (inactive) in experiment [13]. The z-score in experiment [14] was 0.214 (inactive); in experiment [15], -0.43 (inactive); in experiment [16], 1 (inactive); in experiment [17], -1.09; in experiment [18] it was -1.01 (inactive); in [19], -0.982 (inactive). The z-score in experiment [20] was -0.411.
